Reference: the supplement of paper PMC11732987, “Enantioselective OTUD7B fragment discovery through chemoproteomics screening and high-throughput optimisation” (Communications Chemistry, 2025)

What was measured:
Experiment in all cases: log2 ratio of Biotin-Ahx-Ub-VS probe labelling (fragment/DMSO); higher = less target engagement (more negative = stronger competition), active = hit call of the paper (q ≤ 0.05, log2 ratio ≤ -1)
Details in all cases: compound concentration: 200 uM; treatment time: 3 h
USP34 = USP34 (UniProt Q70CQ2)
In short: (§1)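 Labelled DUBs were enriched with NeutrAvidin, digested with LysC and trypsin, and run by diaPASEF LC-MS/MS. The labelling used Biotin-Ahx-Ub-VS at 0.5 µM final for 1 h on HEK293T lysate (495 µg per sample) previously treated in triplicate with fragment at 200 µM or vehicle for 3 h. Values are average log2 fragment/vehicle ratios by unpaired t-test on global-median-normalised Spectronaut quantities of proteins with ≥2 unique peptides.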

USP36 = biological target: T1, USP36 (UniProt Q9P275)
T1 sequence (whole entry): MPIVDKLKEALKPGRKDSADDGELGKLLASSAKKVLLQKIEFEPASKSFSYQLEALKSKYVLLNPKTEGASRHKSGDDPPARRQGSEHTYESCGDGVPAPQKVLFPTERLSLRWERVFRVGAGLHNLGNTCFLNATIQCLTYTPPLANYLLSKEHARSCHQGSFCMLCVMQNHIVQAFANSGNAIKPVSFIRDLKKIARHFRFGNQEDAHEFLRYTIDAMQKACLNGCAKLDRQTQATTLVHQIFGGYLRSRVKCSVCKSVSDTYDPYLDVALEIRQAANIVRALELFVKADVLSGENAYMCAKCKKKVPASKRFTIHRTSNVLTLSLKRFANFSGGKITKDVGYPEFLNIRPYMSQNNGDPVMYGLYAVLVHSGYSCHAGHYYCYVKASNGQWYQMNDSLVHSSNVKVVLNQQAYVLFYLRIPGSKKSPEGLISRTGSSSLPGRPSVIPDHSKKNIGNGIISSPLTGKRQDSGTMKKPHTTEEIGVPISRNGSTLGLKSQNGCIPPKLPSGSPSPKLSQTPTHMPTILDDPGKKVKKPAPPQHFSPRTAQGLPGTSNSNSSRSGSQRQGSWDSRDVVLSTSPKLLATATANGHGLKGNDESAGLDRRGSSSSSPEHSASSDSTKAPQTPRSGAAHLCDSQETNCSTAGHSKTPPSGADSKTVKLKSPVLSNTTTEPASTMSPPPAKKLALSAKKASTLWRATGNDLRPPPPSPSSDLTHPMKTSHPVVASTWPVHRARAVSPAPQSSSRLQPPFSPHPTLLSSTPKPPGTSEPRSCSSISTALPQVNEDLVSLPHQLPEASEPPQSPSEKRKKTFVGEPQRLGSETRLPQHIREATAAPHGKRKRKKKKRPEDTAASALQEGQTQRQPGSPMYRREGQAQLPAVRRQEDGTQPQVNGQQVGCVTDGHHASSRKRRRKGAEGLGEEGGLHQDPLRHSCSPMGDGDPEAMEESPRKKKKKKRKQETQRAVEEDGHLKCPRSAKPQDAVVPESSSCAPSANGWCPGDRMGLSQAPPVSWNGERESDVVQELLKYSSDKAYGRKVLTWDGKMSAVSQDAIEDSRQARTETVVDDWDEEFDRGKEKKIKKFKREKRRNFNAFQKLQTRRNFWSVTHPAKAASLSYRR
In short: as §1

USP38 = biological target: T2, USP38 (UniProt Q8NB14)
T2 sequence (whole entry): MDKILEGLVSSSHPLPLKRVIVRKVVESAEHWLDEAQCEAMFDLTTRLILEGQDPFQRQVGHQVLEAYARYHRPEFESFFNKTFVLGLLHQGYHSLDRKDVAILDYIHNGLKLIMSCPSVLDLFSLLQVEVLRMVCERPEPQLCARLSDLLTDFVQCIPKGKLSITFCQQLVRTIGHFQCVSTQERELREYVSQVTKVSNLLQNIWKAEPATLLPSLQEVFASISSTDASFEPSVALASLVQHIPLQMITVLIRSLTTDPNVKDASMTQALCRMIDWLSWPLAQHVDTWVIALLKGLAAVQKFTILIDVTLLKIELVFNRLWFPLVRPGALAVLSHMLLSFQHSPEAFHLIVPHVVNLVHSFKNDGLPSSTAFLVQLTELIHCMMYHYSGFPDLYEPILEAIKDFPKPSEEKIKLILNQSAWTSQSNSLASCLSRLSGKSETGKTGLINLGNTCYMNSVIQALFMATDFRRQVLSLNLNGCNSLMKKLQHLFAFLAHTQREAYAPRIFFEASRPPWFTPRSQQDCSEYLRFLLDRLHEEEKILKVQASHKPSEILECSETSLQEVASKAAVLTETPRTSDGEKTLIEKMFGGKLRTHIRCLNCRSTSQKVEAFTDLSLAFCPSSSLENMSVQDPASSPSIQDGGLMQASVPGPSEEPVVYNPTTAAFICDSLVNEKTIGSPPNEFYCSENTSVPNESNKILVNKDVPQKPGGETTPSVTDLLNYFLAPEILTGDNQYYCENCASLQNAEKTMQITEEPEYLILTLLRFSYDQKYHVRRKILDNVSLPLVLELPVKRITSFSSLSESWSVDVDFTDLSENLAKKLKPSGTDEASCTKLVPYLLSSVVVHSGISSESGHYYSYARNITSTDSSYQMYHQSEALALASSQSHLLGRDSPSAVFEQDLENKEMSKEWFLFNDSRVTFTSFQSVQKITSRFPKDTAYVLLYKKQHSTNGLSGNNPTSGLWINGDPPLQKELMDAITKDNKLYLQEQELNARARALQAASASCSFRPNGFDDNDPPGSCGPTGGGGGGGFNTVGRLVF
In short: as §1

USP39 = biological target: T3, USP39 (UniProt Q53GS9)
T3 sequence (whole entry): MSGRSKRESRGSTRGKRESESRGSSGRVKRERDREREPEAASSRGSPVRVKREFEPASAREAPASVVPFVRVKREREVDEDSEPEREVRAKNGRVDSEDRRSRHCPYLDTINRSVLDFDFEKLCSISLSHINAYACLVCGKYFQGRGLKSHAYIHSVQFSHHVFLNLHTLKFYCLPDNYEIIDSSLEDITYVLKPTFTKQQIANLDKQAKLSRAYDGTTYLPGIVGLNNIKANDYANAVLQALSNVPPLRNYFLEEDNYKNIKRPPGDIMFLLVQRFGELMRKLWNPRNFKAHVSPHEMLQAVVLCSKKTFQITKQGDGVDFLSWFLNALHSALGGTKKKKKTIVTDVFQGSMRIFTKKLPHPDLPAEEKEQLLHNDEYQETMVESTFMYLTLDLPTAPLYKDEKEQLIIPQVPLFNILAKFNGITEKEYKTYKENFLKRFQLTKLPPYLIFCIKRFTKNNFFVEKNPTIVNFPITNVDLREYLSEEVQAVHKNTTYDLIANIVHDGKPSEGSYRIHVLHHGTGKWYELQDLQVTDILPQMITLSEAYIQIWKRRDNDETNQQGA
In short: as §1

USP4 = biological target: T4, USP4 (UniProt Q13107)
T4 sequence (whole entry): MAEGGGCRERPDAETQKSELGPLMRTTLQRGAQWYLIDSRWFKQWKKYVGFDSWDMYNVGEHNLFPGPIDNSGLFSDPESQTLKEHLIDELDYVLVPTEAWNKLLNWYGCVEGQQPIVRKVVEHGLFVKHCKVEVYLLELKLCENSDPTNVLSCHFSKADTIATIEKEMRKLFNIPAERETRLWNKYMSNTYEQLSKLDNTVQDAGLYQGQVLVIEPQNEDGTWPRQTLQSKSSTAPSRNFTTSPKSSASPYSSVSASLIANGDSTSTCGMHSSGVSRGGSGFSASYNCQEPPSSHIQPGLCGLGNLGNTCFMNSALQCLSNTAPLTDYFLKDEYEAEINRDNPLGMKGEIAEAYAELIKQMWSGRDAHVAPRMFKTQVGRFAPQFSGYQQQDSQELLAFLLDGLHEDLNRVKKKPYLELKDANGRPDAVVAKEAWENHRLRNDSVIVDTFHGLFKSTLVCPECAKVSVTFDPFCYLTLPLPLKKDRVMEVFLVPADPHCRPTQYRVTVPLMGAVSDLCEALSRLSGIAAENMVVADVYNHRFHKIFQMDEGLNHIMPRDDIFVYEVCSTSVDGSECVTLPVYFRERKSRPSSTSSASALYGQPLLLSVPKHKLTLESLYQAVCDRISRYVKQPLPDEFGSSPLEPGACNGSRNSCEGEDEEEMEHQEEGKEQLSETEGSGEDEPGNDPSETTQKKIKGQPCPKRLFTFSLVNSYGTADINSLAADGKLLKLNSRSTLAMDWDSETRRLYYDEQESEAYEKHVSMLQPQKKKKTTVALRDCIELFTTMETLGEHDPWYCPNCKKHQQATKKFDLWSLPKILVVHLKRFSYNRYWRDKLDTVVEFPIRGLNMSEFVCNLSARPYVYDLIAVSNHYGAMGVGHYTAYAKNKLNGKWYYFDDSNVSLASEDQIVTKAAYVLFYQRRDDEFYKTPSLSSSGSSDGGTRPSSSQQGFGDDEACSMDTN
In short: as §1

Measured: log2 ratio of Biotin-Ahx-Ub-VS probe labelling

Sequence of USP34 (Q70CQ2 whole entry, the tested form may be a part): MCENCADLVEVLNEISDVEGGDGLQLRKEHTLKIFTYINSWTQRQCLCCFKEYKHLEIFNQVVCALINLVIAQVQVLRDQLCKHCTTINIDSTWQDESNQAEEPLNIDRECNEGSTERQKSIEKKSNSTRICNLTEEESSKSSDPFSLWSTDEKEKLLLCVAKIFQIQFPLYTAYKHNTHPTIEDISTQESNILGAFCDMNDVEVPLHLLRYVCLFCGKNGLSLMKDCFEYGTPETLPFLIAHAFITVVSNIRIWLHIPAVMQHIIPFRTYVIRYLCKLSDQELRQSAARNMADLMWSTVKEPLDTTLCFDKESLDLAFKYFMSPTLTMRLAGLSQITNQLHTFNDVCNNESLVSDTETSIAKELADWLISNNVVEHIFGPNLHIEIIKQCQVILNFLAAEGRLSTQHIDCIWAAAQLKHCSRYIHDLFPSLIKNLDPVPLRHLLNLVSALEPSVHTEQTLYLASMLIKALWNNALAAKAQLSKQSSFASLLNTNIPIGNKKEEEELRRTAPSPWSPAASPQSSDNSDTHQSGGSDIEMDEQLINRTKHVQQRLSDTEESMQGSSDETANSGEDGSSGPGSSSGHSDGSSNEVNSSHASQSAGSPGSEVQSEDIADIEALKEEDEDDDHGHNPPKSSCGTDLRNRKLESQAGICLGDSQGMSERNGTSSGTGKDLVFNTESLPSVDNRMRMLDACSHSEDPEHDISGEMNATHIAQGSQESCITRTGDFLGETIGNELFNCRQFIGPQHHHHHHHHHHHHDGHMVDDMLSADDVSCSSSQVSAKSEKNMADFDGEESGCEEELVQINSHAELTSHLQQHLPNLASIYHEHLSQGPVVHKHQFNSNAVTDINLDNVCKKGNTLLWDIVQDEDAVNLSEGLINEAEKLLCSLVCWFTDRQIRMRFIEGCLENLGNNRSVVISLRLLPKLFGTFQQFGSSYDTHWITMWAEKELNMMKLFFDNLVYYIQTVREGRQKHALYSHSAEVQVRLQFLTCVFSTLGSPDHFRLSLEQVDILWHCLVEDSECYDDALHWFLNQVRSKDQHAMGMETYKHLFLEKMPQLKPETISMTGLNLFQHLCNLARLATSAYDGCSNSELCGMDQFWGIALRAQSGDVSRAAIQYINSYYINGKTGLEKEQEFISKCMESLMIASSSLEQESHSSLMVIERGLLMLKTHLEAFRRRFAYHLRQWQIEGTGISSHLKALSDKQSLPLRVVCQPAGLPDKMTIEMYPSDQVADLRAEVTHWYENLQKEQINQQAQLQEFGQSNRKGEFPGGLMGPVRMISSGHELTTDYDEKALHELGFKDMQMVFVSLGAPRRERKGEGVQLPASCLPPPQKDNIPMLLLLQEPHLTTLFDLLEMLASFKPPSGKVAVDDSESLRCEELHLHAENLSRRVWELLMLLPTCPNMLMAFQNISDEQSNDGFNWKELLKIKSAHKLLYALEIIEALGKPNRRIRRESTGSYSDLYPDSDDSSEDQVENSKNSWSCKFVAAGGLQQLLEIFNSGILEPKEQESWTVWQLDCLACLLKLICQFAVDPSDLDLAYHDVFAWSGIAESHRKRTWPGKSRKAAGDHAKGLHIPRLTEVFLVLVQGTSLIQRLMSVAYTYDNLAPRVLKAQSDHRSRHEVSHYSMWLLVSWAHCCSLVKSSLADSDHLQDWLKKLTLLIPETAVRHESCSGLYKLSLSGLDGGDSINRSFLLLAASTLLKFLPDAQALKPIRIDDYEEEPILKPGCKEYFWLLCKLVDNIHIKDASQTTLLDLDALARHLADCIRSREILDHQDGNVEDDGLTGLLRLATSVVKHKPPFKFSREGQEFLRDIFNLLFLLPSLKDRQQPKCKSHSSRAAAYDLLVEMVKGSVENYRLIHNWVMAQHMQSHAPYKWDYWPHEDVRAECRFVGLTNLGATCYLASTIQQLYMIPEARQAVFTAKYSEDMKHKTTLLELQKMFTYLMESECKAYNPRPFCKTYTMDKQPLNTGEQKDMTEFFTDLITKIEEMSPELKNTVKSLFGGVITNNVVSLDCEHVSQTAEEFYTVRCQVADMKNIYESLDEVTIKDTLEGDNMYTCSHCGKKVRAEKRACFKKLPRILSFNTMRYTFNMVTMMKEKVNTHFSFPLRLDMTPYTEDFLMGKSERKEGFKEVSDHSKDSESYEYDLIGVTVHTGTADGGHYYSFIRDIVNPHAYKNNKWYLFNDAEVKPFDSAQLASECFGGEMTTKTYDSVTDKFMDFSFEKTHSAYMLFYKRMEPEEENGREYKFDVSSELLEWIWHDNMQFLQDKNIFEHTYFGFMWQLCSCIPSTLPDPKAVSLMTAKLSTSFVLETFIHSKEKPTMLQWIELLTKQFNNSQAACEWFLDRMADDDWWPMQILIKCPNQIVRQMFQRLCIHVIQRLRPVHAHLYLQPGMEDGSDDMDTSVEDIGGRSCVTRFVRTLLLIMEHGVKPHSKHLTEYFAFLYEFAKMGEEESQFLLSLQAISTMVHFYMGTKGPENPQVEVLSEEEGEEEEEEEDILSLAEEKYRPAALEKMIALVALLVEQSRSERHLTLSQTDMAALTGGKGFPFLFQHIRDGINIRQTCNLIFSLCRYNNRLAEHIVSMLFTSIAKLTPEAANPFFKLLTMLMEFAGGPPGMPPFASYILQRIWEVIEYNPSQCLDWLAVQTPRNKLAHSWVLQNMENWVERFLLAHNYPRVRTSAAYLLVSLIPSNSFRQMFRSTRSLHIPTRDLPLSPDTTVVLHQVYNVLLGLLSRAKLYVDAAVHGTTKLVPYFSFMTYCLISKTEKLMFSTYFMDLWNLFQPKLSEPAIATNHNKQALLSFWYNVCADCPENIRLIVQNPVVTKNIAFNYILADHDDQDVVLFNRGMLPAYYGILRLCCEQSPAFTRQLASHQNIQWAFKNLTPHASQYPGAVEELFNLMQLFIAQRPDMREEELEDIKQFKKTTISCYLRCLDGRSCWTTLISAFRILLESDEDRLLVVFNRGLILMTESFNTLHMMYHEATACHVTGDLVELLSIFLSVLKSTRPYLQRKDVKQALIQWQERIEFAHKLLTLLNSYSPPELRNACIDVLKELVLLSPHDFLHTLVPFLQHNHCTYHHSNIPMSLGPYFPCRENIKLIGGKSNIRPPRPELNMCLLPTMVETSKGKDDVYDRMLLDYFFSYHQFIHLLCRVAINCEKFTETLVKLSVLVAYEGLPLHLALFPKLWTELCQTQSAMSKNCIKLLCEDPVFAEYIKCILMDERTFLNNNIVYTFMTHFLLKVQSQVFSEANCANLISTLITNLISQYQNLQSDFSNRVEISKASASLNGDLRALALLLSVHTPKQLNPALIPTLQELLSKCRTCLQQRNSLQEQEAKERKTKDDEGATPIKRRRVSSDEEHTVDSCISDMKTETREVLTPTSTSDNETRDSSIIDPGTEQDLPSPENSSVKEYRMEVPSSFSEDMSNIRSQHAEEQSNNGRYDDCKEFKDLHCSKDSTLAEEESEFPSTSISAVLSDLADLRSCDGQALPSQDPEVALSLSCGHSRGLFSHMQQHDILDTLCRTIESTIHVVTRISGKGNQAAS

O=C(CCl)N1CCC(C(=O)N2CCCCCC2)CC1
inactive: USP34 -0.0554 | USP36 -0.258 | USP38 -0.135 | USP39 -0.143 | USP4 0.128
